This is an account of results in PubChem BioAssay (Tox21).

Several values for one entry are separate records, joined by “and”; a condition that tells them apart may be missing. Equal entries are not always repeated. Records with an inconclusive call do not appear. More than one record can exist for a structure, and the calls need not agree. Activity calls are given as the source filed them. Unless noted, the call rests on the fitted dose curve.

A short description of experiment [1]: qHTS assay to identify small molecule agonists of the vitamin D receptor (VDR) signaling pathway - cell viability counter screen (AID 743224; active means well fitted curve in the direction sought with a large enough effect in the repeat runs; an effect the other way counts as inactive or inconclusive; further: nearly all actives have a fitted effect of over 50% in size; further: potency means the concentration at half of the fitted maximal effect; on activity change, negative = cytotoxicity: series mostly up to about 63 µM; on the % scale 0 is the no-effect control and ±100 the full control effect). In short, it runs like this: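 Cells: VDR-bla, 2,000/well, settled 4 h. Treatment: compounds in DMSO, 16 h, 37C/5% CO2. Readout: CellTiter-Glo luminescence after 30 min RT.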
In general terms: In qHTS, concentration-response curves come from the screen itself.

Experiment [2] in a line: qHTS assay to identify small molecule antagonists of the vitamin D receptor (VDR) signaling pathway - cell viability counter screen (AID 743225; active means well fitted curve in the direction sought with a large enough effect in the repeat runs; an effect the other way counts as inactive or inconclusive; further: on the % scale 0 is the no-effect control and ±100 the full control effect; nearly all actives have a fitted effect of over 50% in size). Put shortly: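 Luminescent cell viability (CellTiter-Glo) in VDR-bla HEK 293T cells after 16 h compound exposure at 37C in the presence of 3 nM final 1-alpha,25-dihydroxy vitamin D3.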
The nature of experiment [3]: qHTS assay to identify small molecule agonists of the NFkB signaling pathway (AID 1159509; active means well fitted curve in the direction sought with a large enough effect in the signal ratio in the repeat runs, not every such curve was filed as active; the % refers to the signal ratio; further: series mostly up to about 61 µM; on the % scale 0 is the no-effect control and ±100 the full control effect). In short, it runs like this:
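Agonist activity was read as beta-lactamase-driven FRET change (460 and 530 nm emission, 405 nm excitation) following 1.5 hr substrate loading at room temperature. Beforehand, ME-180 NFkB-bla reporter cells were treated with compounds for 5 hr at 37 C.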

Experiment [4] is described as follows: qHTS assay to identify small molecule agonists of the NFkB signaling pathway - cell viability counter screen (AID 1159515). Further: series mostly up to about 61 µM; on the % scale 0 is the no-effect control and ±100 the full control effect; nearly all actives have a fitted effect of over 55% in size. In short, it runs like this: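 Cells are seeded (2,000 NFkB-bla ME-180 per well), rested overnight, and dosed with DMSO-dissolved compounds for 5 hr at 37 C. Viability is then read by CellTiter-Glo luminescence after 30 min at room temperature.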

The nature of experiment [5]: qHTS assay to identify small molecule agonists of the endoplasmic reticulum stress response signaling pathway - cell viability counter screen (AID 1159517). Further: nearly all actives have a fitted effect of over 50% in size. Further: potency means the concentration at half of the fitted maximal effect.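 On activity change, negative = cytotoxicity: HeLa cells carrying an ER stress response element beta-lactamase reporter; series mostly up to about 61 µM; on the % scale 0 is the no-effect control and ±100 the full control effect.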 In short, it runs like this:
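Cpd-treated ESRE-bla HeLa (5 hr, 37 C) → LiveBLAzer 2 hr RT → CellTiter-Glo 30 min RT → luminescence.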

Experiment [6] can be described thus: qHTS assay to identify small molecule antagonists of the retinoid-related orphan receptor gamma (ROR-gamma) signaling pathway - cell viability counter screen (AID 1159520; active means well fitted curve in the direction sought with a large enough effect in the repeat runs; an effect the other way counts as inactive or inconclusive; further: nearly all actives have a fitted effect of over 50% in size; further: potency means the concentration at half of the fitted maximal effect). Put shortly: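 Tet-on ROR gamma CHO cells (1,000/well) were plated 4 hr, given compounds in DMSO for 2 hr at 37 C, then induced with 1 uM final doxycycline for 16 hr. Viability was read as ATP by CellTiter-Glo luminescence after 30 min.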

Experiment [7] deals with Nuclear receptor ROR-gamma (Homo sapiens) (UniProt P51449). The experiment can be described thus: qHTS assay to identify small molecule antagonists of the retinoid-related orphan receptor gamma (ROR-gamma) signaling pathway (AID 1159521; active means well fitted curve in the direction sought with a large enough effect in the repeat runs; an effect the other way counts as inactive or inconclusive; further: nearly all actives have a fitted effect of over 50% in size; further: potency means the concentration at half of the fitted maximal effect). Put shortly: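 CHO cells expressing RORγ under a TET-on promoter, luciferase under RORE control. Dox 1 uM final, 16 h; compounds added 2 h prior. Luminescence decrease measured.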

Experiment [8] in a line: qHTS assay to identify small molecule agonists of the AP-1 signaling pathway - cell viability counter screen (AID 1159525). Further: nearly all actives have a fitted effect of over 55% in size. Put shortly:
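Each titration point was normalised to DMSO and tetra n-octyl ammonium bromide controls. The read was Cell Titer Glo luminescence after 30 min at RT, following 5 h compound exposure of ME-180 AP-1-bla cells at 37 °C.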

Experiment [9] can be described thus: qHTS assay to identify small molecule agonists of the AP-1 signaling pathway (AID 1159526). Further: on the % scale 0 is the no-effect control and ±100 the full control effect.

On to `CCOP(=S)(OCC)Oc1nc(Cl)c(Cl)cc1Cl`, for which the Potency result in experiment [1], in experiment [2], in experiment [4], in [5], in experiment [6] and in [8] was “inactive” throughout. For the same molecule, in [3], the call was inactive. Further, in [7], the Potency was 27.4 µM (active) and inactive.

For `CNC(C)Cc1ccccc1OC` (centres undefined), the Potency entry in experiment [1], in experiment [2], in experiment [4], in [5], in experiment [6] and in experiment [7] was “inactive” each time. In addition, the Potency result in experiment [8] was “inactive”. The molecule was classed as inactive in experiment [3] and in [9].

Turning to `C=COC(C)=O`, the Potency result in experiment [1], in experiment [2], in experiment [4], in [5], in [6] and in [7] was “inactive” in each case. In experiment [8], the Potency entry is “inactive”. Moreover, the result in experiment [3] and in [9] was inactive.

As to `O=NN1CCCCCC1`, the Potency entry in [1], in experiment [2], in experiment [4], in [5], in [6] and in [7] was “inactive” in each case. The Potency entry in experiment [8] was “inactive”. Moreover, the molecule was classed as inactive in experiment [3] and in experiment [9].

Regarding `COc1cc(CC(C)N)cc2c1OCO2` (centres undefined), the Potency entry in experiment [1], in experiment [2], in [4], in experiment [5], in [6] and in experiment [7] was “inactive” in each case. For the same molecule, the Potency entry in experiment [8] is “inactive”. The call in experiment [3] and in experiment [9] was inactive.

Consider `O=C(O)C(F)(F)C(F)(F)C(F)(F)C(F)(F)C(F)(F)C(F)(F)C(F)(F)C(F)(F)C(F)(F)C(F)(F)F`, for which the Potency entry in experiment [1], in experiment [2], in experiment [4], in [5], in experiment [6] and in [7] was “inactive” each time. Further, the Potency result in [8] was “inactive”. Also, the result in experiment [3] and in experiment [9] was inactive.

For the molecule `CC(O)(CS(=O)(=O)c1ccc(F)cc1)C(=O)Nc1ccc(C#N)c(C(F)(F)F)c1` (centres undefined), the Potency entry in experiment [1], in experiment [4], in experiment [5], in [6] and in experiment [8] was “inactive” throughout. Further, the result in experiment [3] and in experiment [9] was inactive. For the same molecule, in [7], the Potency was 25.2 µM (active).

`O=C(C(Cl)(Cl)Cl)C(Cl)(Cl)Cl`: the Potency entry in experiment [1], in experiment [2], in [4], in experiment [5], in experiment [6] and in [7] was “inactive” in each case. For the same molecule, the Potency entry in experiment [8] was “inactive”. Moreover, the molecule was classed as inactive in [3] and in [9].

Regarding `CCCN(CC1CC1)c1c([N+](=O)[O-])cc(C(F)(F)F)cc1[N+](=O)[O-]`, the Potency result in [1], in experiment [2], in [4], in experiment [5], in experiment [6] and in [7] was “inactive” in each case. Also, the Potency result in experiment [8] is “inactive”. Further, the molecule was called inactive in experiment [3] and in [9].

On to `CC(C)=CCOc1c2occc2cc2ccc(=O)oc12`, for which the Potency result in [1], in experiment [2], in experiment [4], in [5], in [6] and in experiment [7] was “inactive” in each case. For the same molecule, the Potency result in experiment [8] is “inactive”. Further, the call in [3] and in [9] was inactive.

In the case of `CCOP(=O)(OCC)Oc1ccc([N+](=O)[O-])cc1`, the Potency entry in experiment [1], in [2], in [4], in [5], in experiment [6] and in experiment [7] was “inactive” in each case. Besides, the Potency result in [8] is “inactive”. The result in experiment [3] and in experiment [9] was inactive.

Turning to `O=[N+]([O-])c1ccccc1CCl`, the Potency entry in [1], in [2], in experiment [4], in experiment [5], in experiment [6] and in experiment [7] was “inactive” each time. Besides, the Potency result in [8] was “inactive”. Also, in [3], the molecule was classed as inactive.

With `COC(N)=O`, the Potency result in [1], in experiment [2], in [4], in experiment [5], in experiment [6] and in experiment [7] was “inactive” in each case. For the same molecule, the Potency result in experiment [8] was “inactive”. Moreover, the outcome in experiment [3] and in experiment [9] was inactive.

As for `COc1nn(C(=O)NS(=O)(=O)c2ccccc2OC(F)(F)F)c(=O)n1C`, the Potency result in experiment [1], in [4], in experiment [5], in [6] and in [8] was “inactive” each time. Also, the outcome in experiment [3] and in [9] was inactive.

Take `CCOc1ccc(C(C)(C)COCc2cccc(Oc3ccccc3)c2)cc1`: the Potency result in experiment [1], in experiment [2], in experiment [4], in experiment [5], in experiment [6] and in [7] was “inactive” throughout. The Potency entry in [8] is “inactive”. The molecule was classed as inactive in [3] and in experiment [9].

For `CCOS(C)(=O)=O`, the Potency entry in experiment [1], in experiment [2], in experiment [4], in experiment [5], in experiment [6] and in [8] was “inactive” each time. Besides, the molecule was called inactive in experiment [3] and in experiment [9].

As to `O=Cc1ccc2c(c1)OCO2`, the Potency result in experiment [1], in experiment [2], in [4], in experiment [5], in experiment [6] and in [7] was “inactive” throughout. In addition, the Potency result in experiment [8] is “inactive”. Also, the molecule was classed as inactive in experiment [3] and in experiment [9].

Take `CNP(=O)(OC)Oc1ccc(C(C)(C)C)cc1Cl` (centres undefined): the Potency entry in experiment [1], in experiment [2], in [4], in [5], in experiment [6] and in experiment [8] was “inactive” throughout. The outcome in experiment [3] and in experiment [9] was inactive.

In the case of `O=C1C(Cl)C(CCl)CN1c1cccc(C(F)(F)F)c1` (centres undefined), the Potency result in experiment [1], in experiment [2], in [4], in experiment [5], in experiment [6] and in experiment [8] was “inactive” in each case. For the same molecule, the outcome in experiment [3] and in experiment [9] was inactive.

For `Nc1ccc(N=Nc2ccc(-c3ccc(N=Nc4c(S(=O)(=O)O)cc5cc(S(=O)(=O)O)c(N=Nc6ccccc6)c(O)c5c4N)cc3)cc2)c(N)c1`, the molecule was classed as inactive in experiment [3]. In addition, the Potency result in [4], in experiment [5] and in [8] was “inactive” in each case. For the same molecule, the Potency in experiment [6] was 15.7 µM (active).

`[O-][Cl+]O`: the Potency result in [1], in [4], in [5], in experiment [6], in experiment [7] and in experiment [8] was “inactive” each time. For the same molecule, the molecule was called inactive in experiment [3] and in [9].

For the molecule `CC(C)(OO)c1ccccc1`, the Potency in [1] is 54.9 µM (active); in experiment [5] it was 43.6 µM (active). Further, the result in experiment [3] and in experiment [9] was inactive. For the same molecule, the Potency result in experiment [4] and in experiment [8] was “inactive” in each case.

With `CC(c1ccc(O)cc1)(c1ccc(O)cc1)c1ccc(O)cc1`, the Potency result in experiment [2], in [4], in experiment [5] and in experiment [6] was “inactive” each time. In experiment [3], the result was inactive.

`C(=NC1CCCCC1)=NC1CCCCC1`: in experiment [1], the Potency result was “inactive and 24.5 µM (active)”. Moreover, the Potency entry in [2], in [4], in experiment [5], in [7] and in experiment [8] was “inactive” throughout. The molecule was classed as inactive in experiment [3] and in experiment [9].

As for `ClCc1cccc(Cl)c1`, the Potency result in experiment [1], in experiment [2], in experiment [4], in [5] and in experiment [6] was “inactive” in each case. The result in experiment [3] and in experiment [9] was inactive.

In the case of `O=C(O)CC(Cl)C(=O)O` (centres undefined), the Potency entry in experiment [1], in [4], in experiment [6], in [7] and in experiment [8] was “inactive” each time. The call in experiment [3] and in [9] was inactive.

`CCCN(CCC)c1c([N+](=O)[O-])cc(S(C)(=O)=O)cc1[N+](=O)[O-]`: the Potency entry in experiment [1], in [2], in experiment [4], in experiment [5], in [6] and in experiment [8] was “inactive” each time. The outcome in [3] and in experiment [9] was inactive.

For the molecule `NCC(CC(=O)O)c1ccc(Cl)cc1` (centres undefined), the activity change, negative = cytotoxicity in [1] was 15.2% [at 0.55 µM] (inactive). Also, the activation is 0.398% [at 0.628 µM] (inactive) in [3] and -1.64% [at 0.29 µM] (inactive) in [9]. In [4], the activity, negative = cytotoxic is 1.83% [at 0.628 µM] (inactive). Besides, in experiment [6], the activity, negative = cytotoxicity was -1.2% [at 0.349 µM] (inactive). For the same molecule, the activity change, negative = inhibition in [7] is 4.26% [at 0.35 µM] (inactive). Further, the viability change, negative = cytotoxic in experiment [8] was -1.57% [at 0.29 µM] (inactive).
